OPRM1-OPRD1 ag: OPRM1-OPRD1 heterodimerization agonism | cells, luminescence | actives 0.3% (n = 340,000) | AID 504326 | P35372+P41143 | activation, % at 9.3 µM;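 note: 0% = vehicle-treated cells and 100% = reference agonist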
HTR5A ag ctr: activates human HTR5A in OPRM1-OPRD1 agonist counter-screen. P47898. HTR5A agonist assay, luminescence, cell-based. activation, % at 9.3 µM. actives 0.61% (n = 340,000). AID 504692; in the data active = activation mostly above about 9.5%, no sharp cut-off; inactive = mostly below about 7.6%;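 note: 0% = cells with vehicle only and 100% = reference agonist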
Target sequence (P47898 whole entry, looked up): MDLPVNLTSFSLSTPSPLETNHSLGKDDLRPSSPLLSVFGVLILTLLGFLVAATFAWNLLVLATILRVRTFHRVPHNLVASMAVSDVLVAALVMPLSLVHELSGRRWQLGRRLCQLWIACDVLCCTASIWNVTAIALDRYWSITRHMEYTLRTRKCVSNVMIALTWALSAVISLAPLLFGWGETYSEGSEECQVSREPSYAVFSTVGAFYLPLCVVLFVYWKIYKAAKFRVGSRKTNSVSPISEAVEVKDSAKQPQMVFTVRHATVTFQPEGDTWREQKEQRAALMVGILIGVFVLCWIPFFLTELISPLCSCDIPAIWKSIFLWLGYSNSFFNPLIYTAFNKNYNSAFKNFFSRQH
OPRM1-OPRD1 inv: mu-delta opioid heterodimer inverse agonism; AID 504357; cell-based MOR-DOR heterodimer luminescence; P35372+P41143; inhibition, % at 9.3 µM; actives 0.21% (n = 340,000); in the data active = inhibition above about 22%, passing the limit was not always enough;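 note: 0% = cells with DMSO and 100% = wells without cells with DMSO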
HTR5A inv ctr: inverse agonist of human HTR5A in OPRM1-OPRD1 counter-screen; P47898; HTR5A cell line, luminescence, inverse agonism; inhibition, % at 9.3 µM; actives 0.083% (n = 340,000); AID 504634; in the data active = inhibition mostly above about 23%, no sharp cut-off; inactive = mostly below about 18%;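 note: 0% = cells with DMSO and 100% = no-cell wells with DMSO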
MOR-DOR ag conf: confirmation of human OPRM1-OPRD1 heterodimerization agonists | shares compounds with OPRM1-OPRD1 ag | cells, MOR-DOR heterodimerization, luminescence complementation | activation, % at 9.3 µM | actives 45% (n = 830) | AID 504904;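 note: 0% = vehicle-treated cells and 100% = reference agonist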
HTR5A ag ctr2: activates human HTR5A in OPRM1-OPRD1 agonist counter-screen; actives 8% (n = 830); HTR5A agonist counterscreen, cell luminescence; activation, % at 9.3 µM; shares compounds with OPRM1-OPRD1 ag; in the data active = activation above about 17%;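 note: 0% = vehicle-treated cells and 100% = reference agonist response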
* = called active by the depositor; i = inactive; . = not tested or not shown; + = active, no number. Compounds with a hit are over-represented: about 1.1% of the library has one in this group of screens. Cut-off read from the data, not from the text of the source, unless noted: active = activation above about 18%; inactive = the rest.

SMILES	OPRM1-OPRD1 ag	HTR5A ag ctr	OPRM1-OPRD1 inv	HTR5A inv ctr	MOR-DOR ag conf	HTR5A ag ctr2
CCC(=O)Oc1ccc(C(=O)Nc2ccccc2C(=O)NCC(C)C)cc1	-1.1	0.0	5.7	4.7	.	.
CN(C)C(CNC(=O)NC1CCCCC1)c1cccnc1 (stereo unspecified)	157.5*	0.7	i	3.5	147.5*	-2.1
CCCCCCCN(c1ccccc1)[C@@H]1C[C@H]2CCCC(=O)N3CC[C@@H](C1)[C@@H]23	18.8*	1.2	-105.8	4.1	-0.4	0.9
Cc1cc(O)c(CN2CCN(S(=O)(=O)c3cccs3)CC2)cc1C(C)C	3.0	7.6	-11.6	15.3	.	.
CC(C)c1ccc(S(=O)(=O)Nc2ccc(SC(F)F)cc2)cc1	18.3*	2.1	-113.6	-7.2	-0.3	-4.0
Cc1ccc(/C=N/Nc2ccnc3cc(Cl)ccc23)c(C)c1	17.9	-2.4	-129.5	6.5	.	.
CCOC(=O)C1=CN(Cc2ccco2)S(=O)(=O)N(C)C1CC (stereo unspecified)	-2.1	-2.7	10.8	9.3	.	.
Cc1cc(C)cc(NC(=O)Cn2nnc(C(=O)NCc3ccccc3Cl)c2N)c1	25.3*	10.2	-135.8	-7.7	12.4	-2.0
NC1=C(Br)C(=O)c2ncccc2C1=O	19.6*	2.9	-100.5	-11.4	0.1	-18.7
CC(C)CCNC(=O)C1(c2cccs2)CCOCC1	-0.1	6.2	0.4	-27.0	.	.
CN(C)C(CNC(=O)CSC(=S)N1CCCC1)c1ccccc1 (stereo unspecified)	195.0*	1.4	i	-5.3	183.4*	-3.6
C[C@@H](C[C@@H](O)[C@H](O)C(C)(C)O)[C@@H]1CC[C@]2(C)C3=CC[C@H]4C(C)(C)C(=O)CC[C@]4(C)[C@H]3CC[C@@]12C	19.2*	-3.1	-111.8	8.2	7.1	-0.4
CN(C)C(CNC(=S)Nc1ccc(F)cc1)c1cccnc1 (stereo unspecified)	111.8*	1.8	i	9.2	-2.5	-3.3
CN(C)CCCN(C(=O)c1ccc(S(=O)(=O)N2CCc3ccccc3C2)cc1)c1nc2ccc(F)cc2s1	654.6*	8.0	i	-29.4	+	15.9
O=C(Nc1cccc(NC(=O)c2cccc([N+](=O)[O-])c2)n1)c1cccc([N+](=O)[O-])c1	23.5*	-2.9	-116.2	11.1	18.2*	3.5
C[C@H](C[C@H](O)[C@H]1OC1(C)C)C1=C2C[C@H](O)C3[C@@]4(C)CCC(=O)C(C)(C)C4CC[C@]3(C)[C@@]2(C)CC1 (stereo partly specified)	12.5	1.7	-72.1	-5.0	.	.
COc1ccccc1NC(=O)Cc1csc(NC(=S)Nc2ccccc2)n1	-5.8	1.2	26.4	-1.0	.	.
CCOC(=O)C1(CC2CC2)CCN(Cc2cnc(-c3ccccc3C)nc2)CC1	79.0*	-4.0	-395.9	24.2	71.8*	2.8
CCOc1ccccc1NC(=O)CN(C)S(=O)(=O)c1ccc2[nH]c(=O)oc2c1	-3.1	-4.7	15.4	-1.4	.	.
FC(F)(F)c1ccc(C2[C@H]3CN(Cc4cccnc4)[C@H](c4ccccc4)C34CC2(c2cccnc2)C4)cc1 (stereo partly specified)	48.6*	-1.3	-273.5	-5.4	68.1*	-4.4
CCc1cccc(C)c1NC(=S)NCC(c1cccnc1)N(C)C (stereo unspecified)	139.0*	-4.0	i	9.9	129.2*	1.8
O=C1NC(=Nc2ccccc2)S/C1=C\c1ccccc1	24.4*	-2.5	-121.8	11.7	0.3	5.7
O=C1CNCc2[nH]c3ccccc3c2N1c1ccccc1	0.0	-3.3	0.1	6.9	.	.
O=C(Nc1nccs1)c1cncc(Br)c1	-1.0	3.5	5.0	-15.6	.	.
CNC[C@H](CC1CCCCC1)NC[C@H](Cc1ccccc1)NCCC12CC3CC(CC(C3)C1)C2	95.3*	0.3	i	-59.6	163.7*	39.3*
SMILES	OPRM1-OPRD1 ag	HTR5A ag ctr	OPRM1-OPRD1 inv	HTR5A inv ctr	MOR-DOR ag conf	HTR5A ag ctr2
O=C(Nc1ccc(N2CCN(Cc3ccccc3F)CC2)cc1)c1ccccc1[N+](=O)[O-]	0.6	2.4	-3.4	-12.5	.	.
O=C(/C=C/c1cccnc1)c1ccc(F)c(F)c1	-1.7	1.4	9.0	-4.0	.	.
O=C1Nc2ccc(Br)cc2/C1=C/C(=O)c1ccccc1	18.3*	4.4	-80.1	-17.0	6.6	0.3
CCc1ccc(Nc2n[n+](-c3ccccc3)c(-c3c(Cl)cccc3Cl)s2)cc1	27.0*	11.7	-153.3	-4.9	72.8*	9.8
CCOc1cc(/C=N/NC(=O)c2ccncc2)ccc1OC(=O)c1ccc([N+](=O)[O-])cc1	44.8*	9.4	-252.2	-23.9	13.5	4.3
CN(C)C(CNC(=O)c1ccc(Cl)c(S(=O)(=O)N2CCCCCC2)c1)c1ccccc1 (stereo unspecified)	35.6*	3.7	-186.8	-13.4	0.6	-3.2
COc1ccc(OC)c(N(CC(=O)Nc2cccnc2)S(=O)(=O)c2ccc(C)cc2)c1	65.4*	4.8	-367.6	-9.1	46.7*	-0.1
COc1cc(/C=C2/SC(=S)N(CCC(=O)Nc3ccccc3)C2=O)cc(OC)c1OC	-3.0	-6.4	15.8	15.4	.	.
O=C(O)c1cccc(S(=O)(=O)N2CCN(c3ccccn3)CC2)c1	-3.0	-3.1	13.7	11.4	.	.
COc1cccc(C(=O)Nc2ccc3c(c2)C(=O)c2ccccc2C3=O)c1	38.0*	-1.4	-260.9	-14.5	52.7*	11.2
CCOc1ccc(S(=O)(=O)N/N=C(\C)c2ccc(OC)cc2OC)cc1	-3.0	11.0	14.1	-13.2	.	.
CCN(CC)Cc1cc(Nc2c3ccccc3nc3c4ccccc4n(C)c23)cc(CN(CC)CC)c1O	144.0*	1.7	i	-6.6	148.6*	-2.5
CCOc1cc(C)c(S(=O)(=O)Nc2ccc(F)cc2)cc1C	18.9*	10.0	-96.4	-10.7	10.6	3.6
CC(C)CC1NC(=O)C(CC(C)C)N(CO)C1=O (stereo unspecified)	-1.2	-0.6	6.5	2.5	.	.
COc1ccc(-c2csc3ncnc(N4CCN(c5ccccc5Cl)CC4)c23)cc1	-1.1	-2.0	5.7	14.1	.	.
COCCCNC(=O)C[C@H]1C[C@H](C(=O)N2CCOCC2)[C@@]2(C)c3[nH]c4cc(CCC(=O)N(C)C)ccc4c3CCN2C1=O	-1.2	2.5	6.0	-9.1	.	.
Cn1c(C(=O)Nc2ccc(Cl)cc2)cc2cc(Cl)ccc21	0.7	3.3	-3.0	-12.0	.	.
CCCCCCCCNCCS(=O)(=O)NCc1ccccc1	7.0	3.5	-32.5	-13.0	.	.
CCCc1c(C(=O)Nc2ccc(C(F)(F)F)cc2)cnn1-c1ccccc1	5.3	0.5	-25.9	-3.0	.	.
CC(C)N(Cc1ccccc1)C(=O)CN1c2cccc3cccc(c23)S1(=O)=O	18.8*	1.5	-94.1	-5.9	0.7	2.4
COCCNc1nc(N)c([N+](=O)[O-])c(NCc2ccccc2)n1	-1.6	-0.4	8.1	1.5	.	.
CCc1cc2c(COC(=O)c3cc(S(=O)(=O)N4CCOCC4)ccc3F)cc(=O)oc2cc1O	-3.0	-0.2	11.9	0.5	.	.
COc1ccc(C(CNC(=O)Cc2cccs2)N(C)C)cc1 (stereo unspecified)	84.8*	-0.5	i	-2.8	-4.8	-4.2
Cc1cccc(NC(=S)NC(=O)CCc2ccccc2)c1	18.1*	0.1	-98.0	-0.4	351.9*	-0.8

Source: PubChem BioAssay
